Experimental data from PubChem BioAssay (EPA / NIEHS).
Results filed as inconclusive are left out. Activity calls are given as the source filed them. The calls were made as follows, unless noted: active = hit-call score of the fitted dose curve at least 0.9, where 1 is the maximum; inconclusive = response in the unintended direction; inactive = score below 0.9.

How the values were obtained:
[1] = target: Steroid hormone receptor ERR1 (Homo sapiens) (UniProt P11474); assay: ATG_ERRa_TRANS: Attagene TRANS-FACTORIAL HepG2 Assay for human Estrogen-Related Receptor alpha (ERRa) (AID 2282971); conditions: HepG2 Attagene TRANS reporter, ERRa transactivation
Summary of the method: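 Transfected HepG2, 24 h dosing, ERRa-Gal4 chimera driving GAL4-UAS reporter. Readout: reporter mRNA via RT-PCR plus capillary electrophoresis (fluorescence). Positive direction vs DMSO control.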

[2] = target: X-box-binding protein 1 (Homo sapiens) (UniProt P17861); assay: ATG_Xbp1_CIS: Attagene CIS-FACTORIAL HepG2 Assay for human X-box Binding Protein 1 (XBP1) (AID 2282972; active = hit-call score of the fitted dose curve at least 0.9, where 1 is the maximum; inactive = score below 0.9); conditions: HepG2 XBP1 cis-element reporter, Attagene multiplex; actives raise or lower the signal
Summary of the method: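 HepG2, transient MRTU transfection (cis-promoter driven), 24 h compound exposure. Total RNA → oligo(dT) RT → PCR → 6-FAM labeling → HpaI cut → CE. Bidirectional fit vs DMSO.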

[3] = ATG_M_19_TRANS: Attagene TRANS-FACTORIAL HepG2 Assay for M19 Transcription Factor (Internal Marker) (AID 2282974); conditions: HepG2 Attagene TRANS-FACTORIAL M19 internal marker reporter
Summary of the method: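 Background-control readout: after 24 h chemical exposure of transfected HepG2 carrying GAL4-driven reporter units, RNA was reverse-transcribed, amplified, fluorescently labeled and sized by capillary electrophoresis; gain-of-signal fit against DMSO.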

[4] = ATG_GAL4_TRANS: Attagene TRANS-FACTORIAL HepG2 Assay for GAL4 (Internal Marker) (AID 2282976); conditions: HepG2 Attagene TRANS GAL4 internal marker reporter
Summary of the method: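 RT-PCR/capillary electrophoresis readout of reporter mRNA. HepG2, transient MRTU transfection (GAL4-UAS reporters), 24 h compound exposure. Background-control endpoint, positive direction vs DMSO baseline.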

[5] = target: Estrogen-related receptor gamma (Homo sapiens) (UniProt P62508); assay: ATG_ERRg_TRANS: Attagene TRANS-FACTORIAL HepG2 Assay for human Estrogen-Related Receptor gamma (ERRg) (AID 2282977); conditions: HepG2 Attagene TRANS reporter, ERRg transactivation;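 also: hits increase reporter signal over DMSO so potencies reflect activators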
Summary of the method: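 HepG2 cells transiently transfected with multiplexed GAL4-UAS reporter units and chimeric NR-Gal4 constructs were exposed to test chemicals for 24 h. Reporter mRNA was measured by RT-PCR, 6-FAM primer extension, HpaI digestion and capillary electrophoresis; gain-of-signal versus DMSO.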

[6] = target: Oxysterols receptor LXR-alpha (Homo sapiens) (UniProt Q13133); assay: ATG_LXRa_TRANS: Attagene TRANS-FACTORIAL HepG2 Assay for human Liver X Receptor alpha (LXRa) (AID 2282980); conditions: HepG2 Attagene TRANS reporter, LXRa transactivation
Summary of the method: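 Read-out: reporter transcript levels by RT-PCR plus capillary electrophoresis, fluorescence intensity. Transiently transfected HepG2, exogenous NR-GAL4 chimera, GAL4-UAS reporters; 24 h compound exposure. Activity = increase over DMSO negative control.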

[7] = target: Hepatocyte nuclear factor 4-alpha (Homo sapiens) (UniProt P41235); assay: ATG_HNF4a_TRANS: Attagene TRANS-FACTORIAL HepG2 Assay for human Hepatocyte Nuclear Factor 4 alpha (HNF4a) (AID 2282982); conditions: HepG2 HNF4a transactivation reporter, mRNA readout
Summary of the method: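 HepG2 cells transiently transfected with multiplexed GAL4-UAS reporter units responsive to chimeric NR-GAL4 proteins; compound exposure 24 h. Reporter mRNA quantified by RT-PCR, 6-FAM labelling, HpaI digestion and capillary electrophoresis; gain of signal versus DMSO baseline.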

[8] = ATG_M_06_TRANS: Attagene TRANS-FACTORIAL HepG2 Assay for M06 Transcription Factor (Internal Marker) (AID 2282983); conditions: HepG2 Attagene TRANS M06 internal marker reporter
Summary of the method: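 After a 24 h chemical treatment of transfected HepG2, RNA underwent DNase I treatment, reverse transcription and reporter-specific PCR; labelled, HpaI-digested products were sized by capillary electrophoresis. Signal increase relative to DMSO defined activity.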

[9] = ATG_M_32_TRANS: Attagene TRANS-FACTORIAL HepG2 Assay for M32 Transcription Factor (Internal Marker) (AID 2282984); conditions: HepG2 Attagene TRANS M32 internal marker reporter;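 also: transcript level of a background control reporter unit measured by RT-PCR and capillary electrophoresis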
Summary of the method: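 HepG2 cells transiently transfected with multiple GAL4-UAS reporter transcription units, dosed for 24 hours; reporter mRNA quantified by RT-PCR, 6-FAM primer extension, HpaI digestion and capillary electrophoresis. Gain-of-signal fitted versus DMSO baseline; internal background-control marker.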

[10] = target: Nuclear receptor subfamily 4 group A member 2 (Homo sapiens) (UniProt P43354); assay: ATG_NURR1_TRANS: Attagene TRANS-FACTORIAL HepG2 Assay for human Nuclear Receptor Related Protein 1 (NURR1) (AID 2282985); conditions: HepG2 Attagene TRANS reporter, mRNA readout
Summary of the method: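 HepG2 cells transiently transfected with GAL4-UAS reporter units and chimeric NR-Gal4 constructs; chemical exposure 24 h. Reporter mRNA quantified by RT-PCR, fluorescent labelling and capillary electrophoresis; gain of signal fitted relative to DMSO baseline.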

[11] = target: Transcriptional activator Myb (Homo sapiens) (UniProt P10242); assay: ATG_Myb_CIS: Attagene CIS-FACTORIAL HepG2 Assay for human Myeloblastosis (Myb) Proto-Oncogene Transcription Factor (AID 2282986; active = hit-call score of the fitted dose curve at least 0.9, where 1 is the maximum; inactive = score below 0.9); conditions: HepG2 Attagene CIS-FACTORIAL Myb reporter transcription; actives raise or lower the signal
Summary of the method: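 Reporter mRNA is quantified by RT-PCR and capillary electrophoresis 24 h after dosing HepG2 cells transfected with cis-regulated reporter units, which track endogenous transcription factor activity. Gain and loss of signal are fitted versus DMSO baseline.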

[12] = ATG_NFI_CIS: Attagene CIS-FACTORIAL HepG2 Assay for human Nuclear Factor I (NFI) (AID 2282989; active = hit-call score of the fitted dose curve at least 0.9, where 1 is the maximum; inactive = score below 0.9); conditions: HepG2 cis-regulatory reporter, NFI response element transcription; actives raise or lower the signal
Summary of the method: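 HepG2, transient MRTU, 24 h exposure; RNA→cDNA→PCR→FAM label→HpaI→CE fluorescence. Bidirectional fit, DMSO = baseline.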

[13] = target: Myc proto-oncogene protein (Homo sapiens) (UniProt P01106); assay: ATG_Myc_CIS: Attagene CIS-FACTORIAL HepG2 Assay for human Myelocytomatosis (Myc) Proto-Oncogene Transcription Factor (AID 2282990; active = hit-call score of the fitted dose curve at least 0.9, where 1 is the maximum; inactive = score below 0.9); conditions: HepG2, Attagene cis-reporter transcription factor activity; actives raise or lower the signal
Summary of the method: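 Multiplexed cis-reporter transcription in HepG2 cells after 24 h chemical treatment. Reporter mRNA measured by RT-PCR and capillary electrophoresis fluorescence; activity fitted bidirectionally against DMSO control.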

[14] = target: Glucocorticoid receptor (Homo sapiens) (UniProt P04150); assay: ATG_GR_TRANS: Attagene TRANS-FACTORIAL HepG2 Assay for human Glucocorticoid Receptor (GR) (AID 2282978); conditions: HepG2 Attagene TRANS GR reporter, mRNA transcription;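 also: activators score as hits since higher reporter transcript over DMSO is fitted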
Summary of the method: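 Readout is reporter transcript from a chimeric GR-Gal4 acting on GAL4-UAS in transfected human HepG2 liver cells after 24 h exposure, quantified by RT-PCR and capillary electrophoresis. Activation fitted upward against DMSO.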

[15] = target: Nuclear respiratory factor 1 (Homo sapiens) (UniProt Q16656); assay: ATG_NRF1_CIS: Attagene CIS-FACTORIAL HepG2 Assay for human Nuclear Respiratory Factor 1 (NRF1) Orphan Gene (AID 2282987; active = hit-call score of the fitted dose curve at least 0.9, where 1 is the maximum; inactive = score below 0.9); conditions: HepG2 NRF1 cis-element reporter, Attagene multiplex; actives raise or lower the signal
Summary of the method: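 Endogenous NRF1-driven reporter transcription in transfected HepG2 cells after 24 h treatment. Readout: RT-PCR products, 6-FAM labelled and resolved by capillary electrophoresis; changes fitted both directions relative to DMSO.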

[16] = target: Bile acid receptor (Homo sapiens) (UniProt Q96RI1); assay: ATG_FXR_TRANS: Attagene TRANS-FACTORIAL HepG2 Assay for Farnesoid X Receptor (FXR) (AID 2282979); conditions: HepG2 Attagene TRANS FXR-GAL4 reporter transcription;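 also: hits raise reporter mRNA above DMSO so AC50 marks FXR activation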
Summary of the method: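 Read-out: fluorescent reporter transcripts quantified by capillary electrophoresis after RT-PCR of total RNA. Source cells were HepG2 transiently carrying chimeric NR-GAL4 plus GAL4-UAS reporter units, dosed 24 h. Activity fitted upward relative to DMSO baseline.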

[17] = target: Oxysterols receptor LXR-beta (Homo sapiens) (UniProt P55055); assay: ATG_LXRb_TRANS: Attagene TRANS-FACTORIAL HepG2 Assay for human Liver X Receptor beta (LXRb) (AID 2282981); conditions: HepG2 Attagene TRANS GAL4-LXRb reporter, mRNA
Summary of the method: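 HepG2 cells transiently transfected with multiple reporter transcription units carrying chimeric NR-Gal4 proteins acting on GAL4-UAS reporters; compound exposure 24 h. Reporter mRNA quantified by RT-PCR, 6-FAM labelling, HpaI digestion and capillary electrophoresis; gain of signal versus DMSO.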

Chain of Nuclear respiratory factor 1 (Homo sapiens) (Q16656 whole entry, looked up): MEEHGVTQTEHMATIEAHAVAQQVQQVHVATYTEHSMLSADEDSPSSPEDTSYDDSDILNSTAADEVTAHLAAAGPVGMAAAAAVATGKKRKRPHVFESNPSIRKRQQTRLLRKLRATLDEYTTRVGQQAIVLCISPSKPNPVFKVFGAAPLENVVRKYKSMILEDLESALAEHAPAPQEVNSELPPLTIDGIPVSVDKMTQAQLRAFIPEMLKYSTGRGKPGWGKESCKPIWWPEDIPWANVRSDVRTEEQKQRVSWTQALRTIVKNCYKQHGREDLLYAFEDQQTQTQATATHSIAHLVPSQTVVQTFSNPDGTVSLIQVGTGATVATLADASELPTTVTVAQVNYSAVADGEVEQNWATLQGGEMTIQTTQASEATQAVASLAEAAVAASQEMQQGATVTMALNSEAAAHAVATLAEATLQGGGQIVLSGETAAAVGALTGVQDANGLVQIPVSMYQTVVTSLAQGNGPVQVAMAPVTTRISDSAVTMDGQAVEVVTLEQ
Chain of Nuclear receptor subfamily 4 group A member 2 (Homo sapiens) (P43354 whole entry, looked up, the tested form may be a part): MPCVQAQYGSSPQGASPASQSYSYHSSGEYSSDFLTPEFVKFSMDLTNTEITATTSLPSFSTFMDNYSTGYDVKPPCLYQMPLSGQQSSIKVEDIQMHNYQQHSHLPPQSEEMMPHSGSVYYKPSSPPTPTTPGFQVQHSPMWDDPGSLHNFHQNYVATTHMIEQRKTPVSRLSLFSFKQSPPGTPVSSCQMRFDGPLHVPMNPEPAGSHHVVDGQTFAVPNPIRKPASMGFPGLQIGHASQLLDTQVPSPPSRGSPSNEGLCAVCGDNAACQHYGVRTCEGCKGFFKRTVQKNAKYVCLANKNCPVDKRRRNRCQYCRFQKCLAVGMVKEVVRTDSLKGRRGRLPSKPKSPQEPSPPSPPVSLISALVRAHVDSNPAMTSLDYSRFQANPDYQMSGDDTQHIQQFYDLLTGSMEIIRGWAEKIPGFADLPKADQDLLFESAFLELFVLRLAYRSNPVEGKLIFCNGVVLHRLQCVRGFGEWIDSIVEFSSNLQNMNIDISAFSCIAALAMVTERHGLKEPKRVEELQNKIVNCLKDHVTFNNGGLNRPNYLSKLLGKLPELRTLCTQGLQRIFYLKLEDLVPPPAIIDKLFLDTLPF
Chain of Glucocorticoid receptor (Homo sapiens) (P04150 whole entry, looked up, the tested form may be a part): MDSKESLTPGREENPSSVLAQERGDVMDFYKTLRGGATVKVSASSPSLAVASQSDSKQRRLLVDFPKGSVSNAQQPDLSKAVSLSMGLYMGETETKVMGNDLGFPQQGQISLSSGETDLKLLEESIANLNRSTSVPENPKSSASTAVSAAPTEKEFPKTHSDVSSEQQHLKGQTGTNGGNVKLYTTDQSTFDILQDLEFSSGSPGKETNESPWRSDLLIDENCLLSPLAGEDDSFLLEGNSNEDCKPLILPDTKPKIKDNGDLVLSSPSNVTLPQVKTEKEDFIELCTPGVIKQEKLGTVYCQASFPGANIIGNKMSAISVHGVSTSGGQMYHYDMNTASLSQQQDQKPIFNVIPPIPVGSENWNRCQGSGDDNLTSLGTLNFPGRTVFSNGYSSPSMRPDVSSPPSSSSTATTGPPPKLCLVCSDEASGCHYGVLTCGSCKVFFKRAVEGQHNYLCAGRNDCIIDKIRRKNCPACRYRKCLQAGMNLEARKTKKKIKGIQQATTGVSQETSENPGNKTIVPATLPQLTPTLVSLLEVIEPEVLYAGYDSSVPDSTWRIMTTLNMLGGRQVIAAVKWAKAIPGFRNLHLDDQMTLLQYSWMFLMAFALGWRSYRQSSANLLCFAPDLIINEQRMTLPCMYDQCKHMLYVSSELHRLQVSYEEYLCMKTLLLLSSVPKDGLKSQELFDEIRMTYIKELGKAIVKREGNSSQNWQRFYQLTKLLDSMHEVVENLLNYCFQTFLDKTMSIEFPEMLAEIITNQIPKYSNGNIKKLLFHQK
Chain of Hepatocyte nuclear factor 4-alpha (Homo sapiens) (P41235 whole entry, looked up, the tested form may be a part): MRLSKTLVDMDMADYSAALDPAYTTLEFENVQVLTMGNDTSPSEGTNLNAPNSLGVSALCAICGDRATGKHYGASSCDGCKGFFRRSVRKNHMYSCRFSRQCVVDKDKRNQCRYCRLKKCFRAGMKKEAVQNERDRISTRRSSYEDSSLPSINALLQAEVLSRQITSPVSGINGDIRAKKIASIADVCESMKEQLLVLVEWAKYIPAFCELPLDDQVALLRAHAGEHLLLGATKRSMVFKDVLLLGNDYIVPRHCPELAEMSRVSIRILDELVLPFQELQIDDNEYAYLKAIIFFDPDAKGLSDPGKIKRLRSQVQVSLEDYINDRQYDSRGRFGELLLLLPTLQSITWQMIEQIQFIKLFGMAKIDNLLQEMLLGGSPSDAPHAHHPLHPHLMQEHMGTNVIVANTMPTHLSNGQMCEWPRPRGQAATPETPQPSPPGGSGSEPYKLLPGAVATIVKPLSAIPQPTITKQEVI
Chain of Transcriptional activator Myb (Homo sapiens) (P10242 whole entry, looked up): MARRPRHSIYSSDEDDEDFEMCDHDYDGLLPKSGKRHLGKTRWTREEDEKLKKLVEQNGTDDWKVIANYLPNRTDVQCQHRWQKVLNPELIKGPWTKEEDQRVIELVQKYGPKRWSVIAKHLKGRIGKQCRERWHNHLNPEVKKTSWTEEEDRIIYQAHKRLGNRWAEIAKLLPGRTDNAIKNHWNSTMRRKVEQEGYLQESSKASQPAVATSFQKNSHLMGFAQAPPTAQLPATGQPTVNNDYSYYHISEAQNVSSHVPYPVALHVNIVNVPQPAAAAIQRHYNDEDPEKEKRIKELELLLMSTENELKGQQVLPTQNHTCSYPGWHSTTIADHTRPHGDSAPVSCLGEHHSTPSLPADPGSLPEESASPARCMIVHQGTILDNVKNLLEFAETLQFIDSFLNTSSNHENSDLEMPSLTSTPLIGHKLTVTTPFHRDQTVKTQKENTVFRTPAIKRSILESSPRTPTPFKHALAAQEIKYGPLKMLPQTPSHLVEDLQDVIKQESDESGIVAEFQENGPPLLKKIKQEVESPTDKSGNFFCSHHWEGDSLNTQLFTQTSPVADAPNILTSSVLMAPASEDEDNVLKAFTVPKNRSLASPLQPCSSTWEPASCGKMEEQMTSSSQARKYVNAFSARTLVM
Chain of Myc proto-oncogene protein (Homo sapiens) (P01106 whole entry, looked up): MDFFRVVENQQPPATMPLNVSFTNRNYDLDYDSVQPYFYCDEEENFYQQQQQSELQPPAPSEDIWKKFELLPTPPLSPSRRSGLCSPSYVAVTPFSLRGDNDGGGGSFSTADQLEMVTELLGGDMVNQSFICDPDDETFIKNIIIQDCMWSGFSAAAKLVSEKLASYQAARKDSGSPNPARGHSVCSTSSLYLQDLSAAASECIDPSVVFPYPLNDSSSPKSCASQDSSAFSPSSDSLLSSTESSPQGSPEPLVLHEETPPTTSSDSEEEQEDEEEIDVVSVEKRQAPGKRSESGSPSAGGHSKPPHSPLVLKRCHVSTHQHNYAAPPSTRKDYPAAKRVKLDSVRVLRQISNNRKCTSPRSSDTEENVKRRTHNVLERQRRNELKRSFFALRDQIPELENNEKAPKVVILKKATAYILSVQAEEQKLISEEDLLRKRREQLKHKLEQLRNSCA
Chain of X-box-binding protein 1 (Homo sapiens) (P17861 whole entry, looked up): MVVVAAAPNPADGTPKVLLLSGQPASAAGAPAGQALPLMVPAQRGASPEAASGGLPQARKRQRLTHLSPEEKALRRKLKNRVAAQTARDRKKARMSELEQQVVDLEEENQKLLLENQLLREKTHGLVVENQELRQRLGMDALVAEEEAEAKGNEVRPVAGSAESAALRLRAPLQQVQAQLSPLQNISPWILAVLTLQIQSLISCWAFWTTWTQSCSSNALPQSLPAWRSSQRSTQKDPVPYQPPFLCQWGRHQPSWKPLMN
Chain of Oxysterols receptor LXR-beta (Homo sapiens) (P55055 whole entry, looked up, the tested form may be a part): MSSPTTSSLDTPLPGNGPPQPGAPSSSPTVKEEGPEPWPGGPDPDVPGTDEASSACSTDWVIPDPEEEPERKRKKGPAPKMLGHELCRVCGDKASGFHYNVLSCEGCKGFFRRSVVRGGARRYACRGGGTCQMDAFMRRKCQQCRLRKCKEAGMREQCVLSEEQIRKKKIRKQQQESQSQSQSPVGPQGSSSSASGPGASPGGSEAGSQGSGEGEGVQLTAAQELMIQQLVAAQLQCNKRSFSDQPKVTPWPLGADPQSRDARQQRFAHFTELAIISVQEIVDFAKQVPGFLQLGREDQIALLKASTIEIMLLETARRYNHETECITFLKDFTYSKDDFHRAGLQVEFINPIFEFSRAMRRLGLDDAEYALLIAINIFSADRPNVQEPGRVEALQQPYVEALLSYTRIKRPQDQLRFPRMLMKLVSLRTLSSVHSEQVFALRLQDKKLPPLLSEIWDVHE
Chain of Steroid hormone receptor ERR1 (Homo sapiens) (P11474 whole entry, looked up, the tested form may be a part): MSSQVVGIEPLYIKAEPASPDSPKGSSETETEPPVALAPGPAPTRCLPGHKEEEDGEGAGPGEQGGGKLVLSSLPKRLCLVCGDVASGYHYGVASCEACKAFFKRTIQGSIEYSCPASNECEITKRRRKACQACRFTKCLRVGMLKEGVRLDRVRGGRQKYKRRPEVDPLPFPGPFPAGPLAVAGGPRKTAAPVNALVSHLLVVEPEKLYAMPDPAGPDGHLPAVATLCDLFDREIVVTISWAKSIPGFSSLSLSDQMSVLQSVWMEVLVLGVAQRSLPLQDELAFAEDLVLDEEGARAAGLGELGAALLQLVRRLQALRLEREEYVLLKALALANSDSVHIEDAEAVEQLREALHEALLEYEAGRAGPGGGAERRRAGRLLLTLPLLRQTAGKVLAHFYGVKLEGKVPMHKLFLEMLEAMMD

In the case of COc1ccccc1N, the outcome [1] is reported as “inactive”, the outcome [2] is reported as “inactive” and the outcome [3] is reported as “inactive”. For the same molecule, the outcome [4] was “inactive”, the outcome [5] was “inactive” and the outcome [6] was “inactive”. For the same molecule, the outcome [7] was “inactive”, the outcome [8] was “inactive” and the outcome [9] was “inactive”. The outcome [10] was “inactive”, the outcome [11] was “inactive” and the outcome [12] was “inactive”. The outcome [13] was “inactive”.

For O=[N+]([O-])c1ccc(Cl)c([N+](=O)[O-])c1, the outcome [2] was “inactive”, the outcome [3] was “inactive” and the outcome [14] was “inactive”. For the same molecule, the outcome [9] was “inactive”, the outcome [15] was “inactive” and the outcome [12] was “inactive”. For the same molecule, the AC50 [13] was 3.71 µM (active).

With CCCCCCCCCCCCOS(=O)(=O)O the outcome [2] was “inactive”, the outcome [3] was “inactive” and the outcome [4] was “inactive”. The outcome [14] was “inactive”, the outcome [9] was “inactive” and the outcome [11] was “inactive”. For the same molecule, the outcome [15] was “inactive”, the outcome [12] was “inactive” and the outcome [13] was “inactive”.

In the case of CNC(=O)CSP(=O)(OC)OC, the outcome [2] is reported as “inactive”, the outcome [3] is reported as “inactive” and the outcome [14] is reported as “inactive”. The outcome [16] was “inactive”, the outcome [17] was “inactive” and the outcome [7] was “inactive”. The outcome [8] was “inactive”, the outcome [9] was “inactive” and the outcome [10] was “inactive”. For the same molecule, the outcome [11] was “inactive”, the outcome [15] was “inactive” and the outcome [12] was “inactive”. For the same molecule, the outcome [13] was “inactive”.

In the case of C[As+](C)(C)CC(=O)[O-], the outcome [2] is reported as “inactive”, the outcome [4] is reported as “inactive” and the outcome [14] is reported as “inactive”. The outcome [11] was “inactive”, the outcome [15] was “inactive” and the outcome [12] was “inactive”. For the same molecule, the outcome [13] was “inactive”.

For N#CCC#N, the outcome [2] was “inactive”, the outcome [14] was “inactive” and the outcome [17] was “inactive”. For the same molecule, the outcome [7] was “inactive”, the outcome [8] was “inactive” and the outcome [10] was “inactive”. The outcome [11] was “inactive”, the outcome [15] was “inactive” and the outcome [12] was “inactive”. For the same molecule, the outcome [13] was “inactive”.
